# Experimental data reported in PubChem BioAssay (NCATS).
# Records with an inconclusive call do not appear. Where a call stands in place of a potency, no number is given. Activity calls are given as the source filed them. Unless noted, calls follow the shape of the dose curve; as a rule, active = well fitted curve in the direction sought with a large enough effect; inconclusive = small, poorly fitted or top-dose-only effect, or another doubt; inactive = no such curve, though single readings can be large; an effect the other way counts as inactive or inconclusive. *1 amine or outer side, *2 acyl side, *3 side chain or, on linkers, in order; H or OH if unused. Where a SMILES comes first, the peptide text is derived from it. Bridges are numbered along the chain shown (N, C = ends). Roman numbers before positions name the chains, in order. [ ]: non-standard residue; d: D form. ξ: configuration not given here. Actinocin(9to1) = Cc1c2oc3c(C)ccc(C(=O)[*:1])c3nc-2c(C(=O)[*:2])c(N)c1=O; ξNMeV = CNC(C(=O)O)C(C)C; ξV = CC(C)C(N)C(=O)O; Sar = CNCC(=O)O
# Tests used:
# [1] = Cytotoxicity counterscreen for NFkB agonists and antagonists (AID 624476); conditions: NFkB reporter cell line viability counterscreen; series mostly up to 46.1 µM;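 also: cells exposed to compound for 48 hours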; also: potency is read from the fitted curve at half-maximal effect
# [2] = qHTS Assay for Identification of Small Molecule Agonists for NFkB Signaling Pathway. (AID 624478); conditions: NFkB pathway reporter cell assay, agonist mode, cells co-stimulated with 10 pM TNF alpha; series mostly up to 46.1 µM;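 also: compounds tested together with TNF alpha at its EC50 of 10 pM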
# Procedure, shortened: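 Activators were sought in reporter cells stimulated at the TNF alpha EC50 (10 pM final). Compound and cytokine were co-incubated 5 hours at 37 C before beta-lactamase substrate detection by dual-emission fluorescence.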
# [3] = target: Luciferin 4-monooxygenase (Photinus pyralis) (UniProt P08659); assay: Biochemical firefly luciferase enzyme assay for NPC (AID 624030); also: nearly all actives have a fitted effect of over 70% in size; also: potency is read from the fitted curve at half-maximal effect; conditions: purified P. pyralis luciferase, luminescence, 5 min; series mostly up to 58.6 µM
# Chain of Luciferin 4-monooxygenase (Photinus pyralis) (P08659 whole entry, looked up): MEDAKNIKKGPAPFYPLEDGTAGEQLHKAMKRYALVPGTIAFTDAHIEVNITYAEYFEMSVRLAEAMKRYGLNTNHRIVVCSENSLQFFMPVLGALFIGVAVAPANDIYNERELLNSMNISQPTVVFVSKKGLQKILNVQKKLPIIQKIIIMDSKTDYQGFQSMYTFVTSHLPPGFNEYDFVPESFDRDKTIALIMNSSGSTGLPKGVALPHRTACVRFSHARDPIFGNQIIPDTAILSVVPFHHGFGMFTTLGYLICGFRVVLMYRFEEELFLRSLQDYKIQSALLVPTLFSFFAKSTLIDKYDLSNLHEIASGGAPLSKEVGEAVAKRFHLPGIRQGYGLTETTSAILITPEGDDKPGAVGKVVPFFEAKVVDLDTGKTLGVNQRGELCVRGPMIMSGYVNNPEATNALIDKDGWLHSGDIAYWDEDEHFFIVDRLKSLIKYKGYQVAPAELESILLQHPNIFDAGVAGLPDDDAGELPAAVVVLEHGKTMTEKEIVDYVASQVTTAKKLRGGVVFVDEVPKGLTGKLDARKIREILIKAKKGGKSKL
# Procedure, shortened: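 Counter-screen for direct inhibition of the luciferase enzyme by approved-drug library compounds, run at 10 nM enzyme in 50 mM Tris acetate (final). Luminescence was read within 5 min of enzyme-buffer addition and normalized to PTC124 versus DMSO (0%).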
# [4] = S16 Schwann cell PMP22 intronic element firefly luciferase assay (AID 624032); conditions: S16 rat Schwann cells, PMP22 element FLuc, 24 h; series mostly up to 57.5 µM; also: nearly all actives have a fitted effect of over 30% in size
# Procedure, shortened: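 Rat S16 Schwann cells stably carrying a PMP22 intronic element-driven Fluc reporter were seeded overnight, then exposed to compounds for 24 h at 37 °C. Luminescence was normalized to PTC124 (positive control) and DMSO (0% activity).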
# [5] = S16 Schwann cell PMP22 intronic element beta-lactamase assay (AID 624044; calls by dose curve; also: nearly all actives have a fitted effect of over 15% in size); conditions: S16 rat Schwann cells, PMP22 element beta-lactamase FRET, 24 h; series mostly up to 38.3 µM
# Procedure, shortened: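 Beta-lactamase reporter under a PMP22 intronic regulatory element in stable S16 rat Schwann cells; 24 h compound exposure. 460 nm blue signal normalized between DMSO (0%) and potassium clavulanate, with 535 nm FRET tracking viability; curves classed by r2 and response.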
# [6] = S16 Schwann cell viability assay (CellTiter-Glo assay) (AID 624031); conditions: S16 rat Schwann cells viability, 24 h; series mostly up to 57.5 µM;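 also: native untransfected S16 rat Schwann cells; nearly all actives have a fitted effect of over 70% in size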
# Procedure, shortened: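 Counter-screen for cytotoxicity: parental S16 rat Schwann cells lacking the PMP22 reporters, treated 24 h with compound, viability from cellular ATP by CellTiter-Glo luminescence, normalized to DMSO (0%) and no-cell wells.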
smiles,measurement,setting,value
CC(NC(=O)Cc1cc(F)cc(F)c1)C(=O)NC(C(=O)OC(C)(C)C)c1ccccc1 (configuration not stated),Potency,[1],inactive
same,outcome,[2],inactive
OC[C@H]1O[C@@H](n2cnc3c2NC=NC[C@H]3O)C[C@@H]1O,Potency,[3],inactive
CCC1(Cc2ccc(N)cc2)CCC(=O)NC1=O (configuration not stated),Potency,[1],inactive
COC(=O)C1=C(C)NC(C)=C(C(=O)OCCCN2CCC(c3ccccc3)(c3ccccc3)CC2)[C@H]1c1cccc([N+](=O)[O-])c1,outcome,[2],inactive
O=C(Nc1ccc(Br)cc1)c1cc(Br)c(Br)s1,Potency,[3],16.1 µM (active)
same,Potency,[4],inactive
same,Potency,[5],inactive
CN(NC(=O)CC(=O)NN(C)C(=S)c1ccccc1)C(=S)c1ccccc1,Potency,[1],inactive
same,outcome,[2],inactive
O=c1cc(C2=CC=CC3Sc4ccccc4SC23)oc(N2CCOCC2)c1 (configuration not stated),outcome,[2],inactive
CC1(C)S[C@@H]2[C@H](NC(=O)[C@@H](NC(=O)N3CCNC3=O)c3ccccc3)C(=O)N2[C@H]1C(=O)O,Potency,[3],inactive
same,Potency,[6],inactive
same,Potency,[4],inactive
same,Potency,[5],inactive
"Cc1c2oc3c(C)ccc(C(=O)N[C@@H]4C(=O)NC(C(C)C)C(=O)N5CCC[C@H]5C(=O)N(C)CC(=O)N(C)C(C(C)C)C(=O)O[C@@H]4C)c3nc-2c(C(=O)N[C@@H]2C(=O)NC(C(C)C)C(=O)N3CCC[C@H]3C(=O)N(C)CC(=O)N(C)C(C(C)C)C(=O)O[C@@H]2C)c(N)c1=O (some centres not stated) (I: T[ξV]P[Sar][ξNMeV] / II: T[ξV]P[Sar][ξNMeV]; ester I:1-I:C, II:1-II:C; linker I:N-II:N via Actinocin(9to1))",Potency,[1],0.0013 µM (active)
same,outcome,[2],inactive
